# WNV NS2B-NS3 inh: inhibitors of West Nile virus NS2B-NS3 protease; P06935; WNV NS2B-NS3 protease, fluorogenic substrate Ex360/Em465; active compounds read low; z-score (concentration not given with the values); 0.18% of 65,000 active; in the data active = z-score below about -3
# M1 agonist: activates the M1 muscarinic receptor; CHO-M1 cells, Fluo-4 calcium fluorescence, agonist mode; active compounds read high; B-score at 10 µM; 3% of 64,000 active; AID 626;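 active = fluorescence rise, raw or as B-score row- and column-corrected plate score, outside the 99.7% band of its plate's samples, either direction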
# D1 mod: allosteric modulators of human D1 dopamine receptor. P21728. HEK293 D1, CRE-luciferase, dopamine EC30 potentiation; actives deviate in either direction. B-score at 10 µM. 5.9% of 58,000 active;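 active = luminescence count or its row- and column-corrected plate score outside the 99.7% band of the plate's sample wells, on either side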
# Htt clearance: compounds clearing mutant huntingtin protein; inhibition, % at 1.5 µM; HeLa Exon1htt(103Q)mCFP, aggregate imaging; zero = plate's median compound well; 0.42% of 47,000 active;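 active = inhibition of aggregate fluorescence above about 70%, also judged a hit by eye on the cell image, limit read from the data, passing the limit was not always enough; inconclusive = no rule stated for this call; inactive = not judged a hit on image review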;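 note: cells exposed to compound for three days before fixation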
# M1 antagonist: blocks the rat M1 muscarinic receptor response to acetylcholine. 3.4% of 64,000 active. P08482. CHO-M1 cells, Fluo-4 calcium, ACh EC80 antagonist mode; active compounds read low. B-score at 10 µM;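 active = calcium fluorescence response, raw or row-and-column corrected B-score, differing from the plate sample mean either way at a set confidence level, mostly lower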
# M1 agonist conf: rat M1 muscarinic agonism, confirmation. shares compounds with M1 agonist. CHO-M1 cells, Fluo-4 calcium fluorescence, agonist mode; actives lie on both sides. fluorescence change (max-min) at 10 µM. 19% of 1,700 active;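 active = fluorescence change differs from the solvent-only DMSO control mean at a set confidence level in both duplicate runs; inconclusive = differs from solvent-only control mean in just one of two runs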;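 note: an EC20 dose of acetylcholine follows compound addition during the same imaging run; raw fluorescence intensity difference in instrument units with no normalization to controls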
# M4 agonist ctr: counter-screen for M1 agonists: activity at rat M4 receptor; fluorescence change (max-min) at 10 µM; shares compounds with M1 agonist; CHO M4/Gqi5 cells, Fluo-4 calcium fluorescence, agonist mode; actives lie on both sides; 9% of 1,700 active; AID 1741;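 active = fluorescence change differing from the plate's solvent-only control wells at 99.7% confidence in both duplicates, whether higher or lower; inconclusive = differs from solvent controls in only one of two duplicates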
# Target sequence (P08485 whole entry, looked up): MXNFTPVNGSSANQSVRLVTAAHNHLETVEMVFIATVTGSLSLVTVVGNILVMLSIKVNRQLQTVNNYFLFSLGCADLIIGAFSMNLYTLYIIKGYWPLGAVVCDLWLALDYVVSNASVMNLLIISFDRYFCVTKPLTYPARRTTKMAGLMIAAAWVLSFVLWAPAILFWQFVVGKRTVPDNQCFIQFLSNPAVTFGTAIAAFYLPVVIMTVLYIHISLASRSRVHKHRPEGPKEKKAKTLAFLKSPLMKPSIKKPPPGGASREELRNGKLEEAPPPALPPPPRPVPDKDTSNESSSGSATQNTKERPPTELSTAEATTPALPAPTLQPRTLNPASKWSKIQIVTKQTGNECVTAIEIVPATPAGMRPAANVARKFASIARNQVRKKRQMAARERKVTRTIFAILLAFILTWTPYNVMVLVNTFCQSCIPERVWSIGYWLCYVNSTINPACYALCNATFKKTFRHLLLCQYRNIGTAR
# Starred values were filed as active, the others as inactive; ? = inconclusive; · = not tested or not shown. Only some compounds are listed: those with a hit (about 8.9% of all), similar ones and a draw of the others.
SMILES,WNV NS2B-NS3 inh,M1 agonist,D1 mod,Htt clearance,M1 antagonist,M1 agonist conf,M4 agonist ctr
Cn1c(=O)c2c(-c3ccccc3)n(-n3cnnc3)cc2n(C)c1=O,-0.6,-0.0819,0.111,-7.8,-0.0686,·,·
Cc1ccc(CN2CCN(CC(=O)NCc3ccc(Cl)cc3)C2=O)cc1,2.16,·,0.567,·,·,·,·
COc1ccccc1-c1nc(C#N)c(NCc2ccc(F)cc2)o1,-0.32,-0.258,-0.067,50.4,0.579,·,·
CCOc1ccccc1C1C(C(=O)Nc2ccccc2OC)=C(C)Nc2nnnn21 (stereo not given),-1,0.119,-0.329,·,-0.225,·,·
Cn1c(C(=O)OCC(=O)NCCc2ccccc2)cc2sccc21,-0.33,-0.531,0.0116,39.6,0.0959,·,·
COc1cc(NC(=O)CCCC(=O)OCC(F)(F)C(F)F)nc(OC)n1,-0.38,-0.411,0.839,2.7,0.664,·,·
CCOC(=O)C(CC)(CC)C(=O)/C=C/c1ccc(Br)cc1,·,·,·,-10.6,·,·,·
COc1ccc(OC)c(/C=c2\sc3nc(-c4cccs4)nn3c2=O)c1,-1.49,13.4*,-0.0738,·,0.00654,478*,556*
CC(=O)c1cccc(-n2nnnc2SCC(=O)Nc2cccc(NC(=O)c3ccco3)c2)c1,0.03,3.6*,0.0259,11.8,-0.13,-27.6,?
CCOC(=O)C1CCN(c2c(N3CCCC(C(=O)OCC)C3)c(=O)c2=O)CC1 (stereo not given),0.66,26.6*,0.0417,-152.8,-0.129,37.9,?
CSC1=NCCN1C(=O)c1c(-c2ccccc2Cl)noc1C,-0.09,-0.149,0.0188,60.3,0.199,·,·
CCSc1oc(-c2ccccc2)nc1S(=O)(=O)c1ccccc1,-0.73,0.0532,1.89,-7.2,0.1,·,·
Nc1ccc(C(O)(C(F)(F)F)C(F)(F)F)cc1,·,·,·,39.4,·,·,·
C[N+](C)(C)C/C=C1/COCO1,-0.12,48.8*,1.21,12.9,-13.4*,437*,178*
COC(=O)COc1ccc(S(=O)(=O)NCc2cccnc2)cc1C,-1.08,-0.215,·,-75.0,-0.824,·,·
CCOc1ccccc1N1CCN(C(=O)C2c3ccccc3Oc3ccccc32)CC1,·,·,·,38.6,·,·,·
CS(=O)(=O)NCC(c1cccnc1)N1CCN(c2ccc(F)cc2)CC1 (stereo not given),0.39,0.00797,-0.481,60.9,0.624,·,·
COCCNc1ncnc2c1cnn2Cc1ccc(Cl)cc1,0.18,3.13*,-0.034,·,-0.964,?,-44.9
O=C(NCc1ccccc1)N(Cc1nc2ccccc2c(=O)[nH]1)C1CCCC1,1.31,4.23*,·,-8.3,-0.296,-11.9,-16.8
Cn1c(=O)c2c(nc(NCc3ccco3)n2CCc2ccccc2)n(C)c1=O,0.15,0.098,·,-32.5,0.122,·,·
CCc1nnc2n1N=C(c1ccc(-c3ccc(Cl)cc3Cl)o1)CS2,0.26,0.632,1.02,·,-0.0518,·,·
COC(=O)c1sccc1NC(=O)c1ccc(Cl)s1,0.31,1.36,1.73,3.4,-0.556,·,·
CCn1c(SCC(=O)O)nnc1-c1cc2c(C)nn(-c3ccccc3)c2s1,-1.23,0.49,0.983,·,-0.502,·,·
CCOC(=O)N1CCC(NCCNC(=O)c2ccccc2Cl)CC1,1.75,24.9*,0.42,·,-9.07*,267*,?
CCN(CC)c1ccc2cc(NC(=O)CCC(=O)O)c(=O)oc2c1,0.73,289*,-7.72*,·,-1.65*,1953*,1754*
SMILES,WNV NS2B-NS3 inh,M1 agonist,D1 mod,Htt clearance,M1 antagonist,M1 agonist conf,M4 agonist ctr
CC(CN1CCOCC1)OC(=O)c1ccc(Br)cc1 (stereo not given),0.95,33.7*,·,·,-0.592,?,-35.1
CCOCC(=O)N1CCCC(C(=O)OCC)C1 (stereo not given),-0.07,0.416,0.517,·,0.986,·,·
CCOc1ccc2nc(NC(=O)C3CCCN(S(=O)(=O)c4cccs4)C3)sc2c1 (stereo not given),-0.19,·,·,-160.3,·,·,·
Cn1c(=O)c2nc(Cl)n(Cc3ccc(Cl)cc3Cl)c2n(C)c1=O,0.62,-0.0227,1.63,·,-0.0036,·,·
N#C/C(=C/c1ccc(N2CCOCC2)o1)c1ccc(Br)cc1,·,·,·,-44.3,·,·,·
COc1cc(Cl)c(C)cc1NC(=O)COC(=O)c1cnc(C)cn1,0.8,0.965,1.17,-6.3,-0.0181,·,·
CCc1cccc(Nc2cc(C)nc3ncnn23)c1,-0.76,-0.862,0.169,·,0.102,·,·
CCOC(=O)/C(C#N)=C1\Nc2ccccc2N=C1N(CC(C)C)CC(C)C,0.18,8.11*,-1.02,-12.8,-0.612,?,-26.5
O=C(NCc1cn2ccsc2n1)c1cccs1,0.36,-0.0107,0.037,·,0.71,·,·
Cn1c(=O)c2c(ncn2CCN(CCO)Cc2ccccc2)n(C)c1=O,-0.23,1.43,0.815,·,-0.544,·,·
CCCc1nc(SCC(=O)N2CCC(Cc3ccccc3)CC2)c2c(=O)n(C)c(=O)n(C)c2n1,-0.23,4*,-0.5,17.9,-1.19,-13.3,-21.4
COCCn1c(SCC(=O)NCCc2ccccc2)nnc1-c1ccco1,0.45,0.134,-0.417,·,0.0267,·,·
CC(=O)C(Sc1nc(-c2ccco2)nc2c1c(=O)n(C)c(=O)n2C)C(=O)N(C)C (stereo not given),0.59,0.315,0.678,·,0.215,·,·
CCOC(=O)N1CCC(NC(=O)c2cc3c(=O)n(C)c4ccccc4c3n2C)CC1,0.58,2.05*,-0.676,62.6,6.57e-05,?,-25.2
CCn1c(=O)cc(OCC(=O)Nc2ccccc2C#N)c2ccccc21,-1.74,2.23*,-1.23,-8.5,-1.11,?,-43
COc1cccc2c1OC1(C)CC2NC(=O)N1c1cccc(C(=O)Nc2ccc3c(c2)OCCO3)c1 (stereo not given),-0.00997,7.83*,-1.11,·,0.454,-16.2,?
CCOc1ccccc1NC(=O)CN(c1cc(C)cc(C)c1)S(=O)(=O)c1c(C)noc1C,1,20.3*,-0.518,·,-0.838,-1.05,-19.2
COc1cc(NC(=O)c2cccc3c2C(=O)N(Cc2cccnc2)C3)cc(OC)c1OC,0.41,3.21*,2.31,·,-0.944,-17.6,-23.5
O=C(C1CCN(c2nnc(N3CCCC3=O)s2)CC1)N1CCN(Cc2ccc3c(c2)OCO3)CC1,-0.86,-1.44,-0.0652,·,-0.31,·,·
Cc1cccc(NC(=O)c2sc3nc(-c4ccccc4)cn3c2C)n1,0.13,2.39*,0.139,·,-0.717,?,-43
CCn1c(SCC(=O)Nc2nc3ccccc3s2)nc2c(c1=O)SC(C)C2 (stereo not given),-1.08,2.3*,-0.697,·,-1.13,?,-69.9
COc1ccc(CCNc2oc(-c3ccccc3OC)nc2C#N)cc1,0.38,0.584,0.605,6.8,-2.11,·,·
O=C(O)c1ccc(Cl)c(NC(=O)C2CCCN2S(=O)(=O)c2cccc3nsnc23)c1 (stereo not given),0.46,-0.347,-0.729,-2.9,0.0892,·,·
COc1cc(NC(=O)C2CCN(S(=O)(=O)c3ccc(Cl)cc3)CC2)ccc1-n1cnnn1,-0.42,0.454,0.195,·,-0.00675,·,·
CCc1cc2c(CN3CCN(CCO)CC3)cc(=O)oc2cc1O,4.98,-0.935,-0.151,·,0.661,·,·
O=C(Nc1cnc2ccccc2c1)c1cccc(-n2cnnn2)c1,0.23,4.4*,-0.769,27.4,-1.03,?,-35

# Bioassay records: PubChem BioAssay, several laboratories
